USP30 block – blocks human USP30 ubiquitin-rhodamine cleavage; Q70CQ3; AID 1645860; inhibition, % at 25 µM; 5.3% of 47,000 active; purified USP30, Ub-rhodamine cleavage fluorescence
USP17 block – blocks human USP17 ubiquitin-rhodamine cleavage; 6.5% of 47,000 active; purified USP17, Ub-rhodamine cleavage fluorescence, 3 h; inhibition, % at 50 µM; AID 1645855; A8MUK1
USP28 inh – inhibitors of human USP28 deubiquitinase; purified USP28, Ub-rhodamine cleavage fluorescence, 30 min; inhibition, % at 25 µM; 3% of 47,000 active; AID 1645857
Target sequence (Q96RU2 whole entry, looked up): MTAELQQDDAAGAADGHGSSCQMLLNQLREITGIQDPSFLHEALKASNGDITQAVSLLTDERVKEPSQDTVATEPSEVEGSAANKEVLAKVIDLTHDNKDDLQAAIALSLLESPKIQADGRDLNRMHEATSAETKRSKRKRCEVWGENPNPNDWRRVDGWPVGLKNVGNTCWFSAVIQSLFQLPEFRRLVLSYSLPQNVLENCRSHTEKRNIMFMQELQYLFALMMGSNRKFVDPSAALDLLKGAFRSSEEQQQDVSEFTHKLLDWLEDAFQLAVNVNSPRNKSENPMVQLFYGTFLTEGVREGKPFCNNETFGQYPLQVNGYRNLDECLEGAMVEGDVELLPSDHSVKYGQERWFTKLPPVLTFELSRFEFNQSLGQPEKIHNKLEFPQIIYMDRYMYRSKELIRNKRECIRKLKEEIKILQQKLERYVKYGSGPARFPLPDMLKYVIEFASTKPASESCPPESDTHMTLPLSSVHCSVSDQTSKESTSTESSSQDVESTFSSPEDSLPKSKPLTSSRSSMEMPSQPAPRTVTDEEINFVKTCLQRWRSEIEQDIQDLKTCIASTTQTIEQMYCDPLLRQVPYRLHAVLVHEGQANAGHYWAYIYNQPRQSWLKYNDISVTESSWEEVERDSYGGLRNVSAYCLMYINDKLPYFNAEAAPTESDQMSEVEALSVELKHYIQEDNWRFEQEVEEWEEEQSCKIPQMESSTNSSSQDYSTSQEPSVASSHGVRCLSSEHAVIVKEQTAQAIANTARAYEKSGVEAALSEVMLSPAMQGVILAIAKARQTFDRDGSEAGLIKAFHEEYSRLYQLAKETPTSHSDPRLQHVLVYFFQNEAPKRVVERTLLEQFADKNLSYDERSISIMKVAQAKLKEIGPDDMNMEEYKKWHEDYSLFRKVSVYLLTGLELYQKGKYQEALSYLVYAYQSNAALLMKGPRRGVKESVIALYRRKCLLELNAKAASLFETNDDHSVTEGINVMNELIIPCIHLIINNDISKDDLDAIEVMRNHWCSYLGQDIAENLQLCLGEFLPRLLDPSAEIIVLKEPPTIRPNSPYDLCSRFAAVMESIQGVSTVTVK
An asterisk follows results filed as active; i = inactive; . = no result given. Only some compounds are listed: those with a hit (about 11% of all), similar ones and a draw of the others. No stated cut-off is given here; in the data, active means inhibition above about 30%; inactive means the rest.

SMILES | USP30 block | USP17 block | USP28 inh
CC1CC1c1nnc(C2(c3ccc(Br)cc3)CCOCC2)o1 (configuration not stated) | 0 | -10 | -12
O=C(COc1ccc(Cl)cc1-n1cnnc1)Nc1cccc(O)c1 | -138 | -46 | -43
CC1(C)CC(=O)C2(Cc3cc([N+](=O)[O-])ccc3N3CCCC32)C(=O)C1 (configuration not stated) | -22 | 36* | -8
COc1ccc(CC(=O)N2CC(=O)Nc3ccc(Br)cc3C2c2ccccc2)cc1OC (configuration not stated) | -32 | 6 | 5
Cc1ccc(N(CC(=O)NCc2ccccc2)C(=O)c2ccc3c(c2)OCCO3)c(C)c1 | 3 | 1 | 0
CCc1ccc(NC(=O)c2ccccc2N2C(=O)N3CCc4c([nH]c5ccccc45)[C@@]3(C)C2=O)cc1 | -84 | -7 | -20
CC(O)/C=C/C1OC(=O)CC1Nc1ccc(C(=O)O)cc1 (configuration not stated) | -48 | -16 | -9
COc1ccc(NC(=O)C2c3ccccc3C(=O)N(C3CCCC3)C2c2cccs2)cc1OC (configuration not stated) | 16 | 56* | 26
COc1ccc(CC(=O)Nc2nonc2-c2ccc(OC)cc2)cc1 | -1 | 8 | 0
CCOC(=O)c1noc2ncn(CC(=O)Nc3ccc4c(c3)OCO4)c(=O)c12 | 1 | -8 | 6
COc1ccccc1NC(=O)c1nc(-c2cn(-c3cccc(F)c3)nn2)no1 | -45 | 1 | 3
C/C1=C/C=C/[C@H](C)[C@H](O)[C@@H](C)[C@@H](O)[C@@H](C)[C@H](O)[C@H](C)[C@@H](O)[C@@H](C)/C=C(/C)C(=O)c2c(O)c(C)cc3c2C(=O)C=C(NC1=O)C3=O | -62 | 51* | -6
CN1CCOCC2(CCCN(C(=O)c3ccc(F)cc3)C2)C1 (configuration not stated) | -1 | -6 | -9
O=C(CCc1c[nH]c2ccccc12)OCC(=O)c1cc2c3c(c1)CC(=O)N3CCC2 | . | 62* | .
COc1ccc(CNC(=O)Cn2c(=O)n(C(C)C)c(=O)c3nscc32)cc1 | -3 | 6 | -7
COc1cccc(S(=O)(=O)N2CCCn3nnc(COCC4CC4)c3C2)c1 | 19 | 2 | -1
Cc1ccc(-n2c(=O)[nH]c3c(C(N)=O)nc(-c4cccnc4)nc32)cc1 | 34* | 34* | 19
O=C(O)c1ccc(NS(=O)(=O)c2ccc(N3CCCC3)c([N+](=O)[O-])c2)cc1 | 6 | 6 | 15
CN(C)CCNC(=O)c1ccc(N2CCc3ccccc32)s1 | -48 | -1 | 19
CC(=O)c1ccc(NC(=O)Cn2nc(-c3ccccc3)cc(NC(=O)C(C)C)c2=O)cc1 | -32 | -21 | -8
Cc1nc(-c2noc3ccc(C(=O)N4CCCN(C)CC4)cc23)cs1 | -7 | -23 | -8
Cc1ccc2c(c1)NC(CCC(=O)NCCc1ccc(Cl)cc1)=NS2(=O)=O | 59* | 59* | 27
O=C(NCc1ccccn1)c1nnn(-c2ccc(F)cc2)c1-c1ccncc1 | 13 | 0 | 6
Cc1cccc(NC(=O)CSc2nnc(-c3n[nH]c4c3CCC4)n2N)c1 | 28 | 63* | 14
COc1ccc(S(=O)(=O)N2CCCCC2)cc1NC(=O)CCc1nc2ccccc2s1 | 12 | -2 | 12
SMILES | USP30 block | USP17 block | USP28 inh
CN1CCN(C(=O)c2cc(-c3ccn(CC4CC4)n3)n3ccccc23)CC1 | i | -177 | -233
Cc1cc2c3c([nH]c2cc1S(=O)(=O)N(C)Cc1ccccc1)CCCC3=O | -54 | 18 | -13
CC(C)NC(=O)N1CC[C@H]2N(S(C)(=O)=O)CC[C@@]2(C(=O)N2CCCC2)CC1 | 5 | -9 | -10
COc1ccc(Cn2c(SCC(=O)Nc3cc(C)[nH]n3)nc3nccnc3c2=O)cc1 | 49* | 48* | 17
COc1ccc(Cn2c(Oc3ccccc3C)nc3c2c(=O)n(C)c(=O)n3C)cc1 | 32* | 27 | 13
CC1CCc2c(sc(NC(=O)c3cccc(S(C)(=O)=O)c3)c2C(N)=O)C1 (configuration not stated) | 14 | 0 | 2
COc1cccc(CN2CC[C@@H]3Oc4ccccc4S(=O)(=O)N(C)[C@H]3CC2)c1 | -6 | -36 | -12
O=c1ccc(-c2noc(-c3ccc4cc[nH]c4c3)n2)c[nH]1 | -273 | 59* | 11
COc1ccc2c(c1)CC(C(=O)NCc1ccc3c(c1)OCO3)CO2 (configuration not stated) | 9 | 3 | 3
O=c1c2c(nc3cc(C4CC4)[nH]n13)CCN(Cc1cccc(F)c1)C2 | 0 | -19 | 4
O=C(C[n+]1cc(-c2ccccc2)n2c1CCC2)c1cccc([N+](=O)[O-])c1 | 31* | -11 | 15
CCOC(=O)N1CCN(C(=O)c2cn(-c3ccccc3Cl)nn2)CC1 | -50 | -6 | -4
COc1cc2c(cc1OC)C(COc1ccc3c(C)cc(=O)oc3c1)N(C(=O)C1CC1)CC2 (configuration not stated) | 1 | -6 | -4
CCCCOc1cccc(C(=O)Nc2nc3ccc(S(C)(=O)=O)cc3s2)c1 | 36* | 26 | 12
COc1cc(OC)cc(-n2c(=O)c3sccc3n(CC(=O)Nc3ccc(C)cc3)c2=O)c1 | 20 | 62* | 8
CCOc1ccccc1NC(=O)COc1cc(OC)ccc1C(=O)c1ccccc1 | 20 | 10 | 56*
Cc1ccc(-n2ccnc(NC(=O)c3ccccn3)c2=O)cc1C | -11 | . | -12
Cc1ccccc1CNC(=O)C1CN(S(C)(=O)=O)c2ccccc2O1 (configuration not stated) | 10 | 0 | 7
N#Cc1c(-c2ccccc2)nc(N2CCCC2)nc1N1CCCC1 | -23 | -10 | -8
O=C(COC(=O)c1ccc2ncsc2c1)c1ccc2c(c1)OCCO2 | -41 | -11 | 31*
O=C(CC(c1ccc(F)cc1)n1cccc1)Nc1ccc(Cl)cc1 (configuration not stated) | -24 | 18 | 14
O=C(Cc1nnc2cc(-c3nc(C4CC4)no3)ccn12)Nc1ccccc1 | -81 | 1 | -14
CCc1nccn1Cc1nc(-c2ccc(Cl)cc2)no1 | -15 | -3 | 43*
CC1CCN(c2ncnc3c2cnn3CC(=O)NCc2cccnc2)CC1 | 7 | 18 | 15
COc1cccc(NC(=O)CSc2cc(C)c3cc(S(=O)(=O)N(C)C)ccc3n2)c1 | -61 | -19 | -12
SMILES | USP30 block | USP17 block | USP28 inh
Clc1ccc(Cc2nnc(-c3cccnc3)o2)cc1 | 0 | 1 | 31*
COC(=O)c1cccc(S(=O)(=O)N(CCO)Cc2cc3c(C)cc(C)cc3[nH]c2=O)c1 | -39 | -9 | -15
O=C(CCCn1c(=O)c2ccccc2n(CC(=O)Nc2ccc(Br)cc2F)c1=O)NCc1ccccc1Cl | -15 | 41* | 15
COc1cccc(CNc2nnc(-n3nc(C)cc3C)c3ccccc23)c1 | -14 | -11 | -10
O=C(NC1CC1)c1ccc2onc(-c3coc(-c4ccccc4)n3)c2c1 | 38* | 24 | 5
Oc1ccc(-c2nc3cnccn3c2NCCc2ccccc2)c(O)c1 | i | -162 | -270
